Assay results reported in PubChem BioAssay AID651791 (National Center for Advancing Translational Sciences (NCATS), 2012).
Inconclusive results are not listed. Activity calls are given as the source filed them. The call rests on the fitted dose curve; in most records, active means well fitted inhibition curve with a large enough effect; inconclusive means small, poorly fitted or top-dose-only effect; inactive means no such curve, though single readings can be large or run the other way.

Experiment: InCell qHTS Assay for Inhibitors of the mTORC1 Signaling Pathway in MEF (Tsc2-/-, p53-/-) Cells: Hit Validation;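 further: phospho-S6 Ser235/236 signal normalized to propidium iodide cell count per well; nearly all actives have a fitted effect of over 75% in size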
Conditions: phospho-rpS6 immunofluorescence, 24 h; activity change, negative = inhibition: at 38.3 µM (top of the series)
Potency means the concentration at half of the fitted maximal effect.

Row | SMILES | activity change, negative = inhibition | Potency
1 | CCc1ccccc1NC(=O)CSc1nc2c(oc3ccccc32)c(=O)n1-c1ccccc1F | -100% | 
2 | CC(C)(C)c1ccc(C(=O)Nc2nnc3n2CCS3)cc1 | -100% | 
3 | CCc1ccc(CNc2ncc(-c3cccc(OC)c3)n2C)cc1 | -100% | 
4 | Cc1ccc(C(C)C)c(OCC(=O)Nc2cc(-c3nc4ccccc4[nH]3)ccc2C)c1 | -100% | 
5 | O=C(Nc1ccc(F)c(F)c1)c1ccc(F)c(S(=O)(=O)N2CCC3(CC2)OCCO3)c1 | -100% | 
6 | CCc1ccc2ncc(S(=O)(=O)c3ccc(Cl)cc3)c(N3CCN(CC)CC3)c2c1 | -100% | 
7 | CC(C)Oc1ccc(CNC(=O)c2ccc3nc(SCc4ccc(F)cc4)n(C)c3c2)cc1 | -100% | 
8 | O=C(c1ccc(CS(=O)c2ccccc2Cl)o1)N1CCN(c2cccc(C(F)(F)F)c2)CC1 (stereo not drawn) | -28.2% | 
9 | CCn1c(CN2CCC(C)CC2)nc2cc(NC(=O)c3ccccc3[N+](=O)[O-])ccc21 | -100% | 
10 | CCn1c(CC2C(=O)N(C)c3ccc(Br)cc32)nc2ccccc2c1=O (stereo not drawn) | -100% | 
11 | CCCCN(CC)CCNC(=O)C1CCN(c2nnc(C)c3c(C)n(-c4ccc(C)cc4)nc23)CC1 | -100% | 
12 | O=S(=O)(c1ccccc1)n1nc(-c2ccc(Cl)cc2)nc1NCc1ccccc1 | -5.06% | 
13 | CCOc1cc(C(Nc2cc(C)ccn2)c2ccc3cccnc3c2O)ccc1OC (stereo not drawn) | -100% | 
14 | CC(C(=O)NCc1cccc(Br)c1)n1ncn2cccc2c1=O (stereo not drawn) | -100% | 
15 | COc1cc(CNc2ccc3c(c2)ncn3C(C)C)cc(OC)c1OC | -100% | 
16 | CCN(CC)CCNC(=O)c1ccc(Cn2c(=O)c3cccn3c3cccnc32)cc1 | -100% | 
17 | O=C(C1CCN(c2nc3ccccc3[nH]2)CC1)N1CCN(c2cccc(Cl)c2)CC1 | -100% | 
18 | COc1ccc(OCC(=O)NCc2ccc3c(c2)CCN3C(=O)c2cccc(C)c2)cc1 | -100% | 
19 | COc1ccc(CNC(=O)C2CCN(c3nc4ccc(C)cc4[nH]3)CC2)cc1 | -100% | 

Row | SMILES | activity change, negative = inhibition | Potency
20 | COCCCNC(=O)c1cc2c(=O)oc3ccc(C)cc3c2s1 | -100% | 
21 | CCOC(=O)N1CCN(Cc2nc3cc(NC(=O)c4ccc(F)cc4)ccc3n2C(C)C)CC1 | -100% | 
22 | Cc1cc(NC(=O)c2ccco2)cc(-c2nc3cc(Cl)ccc3o2)c1O | -4.63% | 
23 | CCCCOC(=O)c1ccc(NC(=O)c2ccc3c(c2)CCN3S(=O)(=O)c2ccccc2)cc1 | -100% | 
24 | CCOC(=O)c1cnc2ccc(OC)cc2c1NCCc1ccccc1 | -100% | 
25 | COc1ccc(CNC(=O)c2cccc(N3CCCS3(=O)=O)c2)cc1OC | -100% | 
26 | Cc1ccc(NC(=O)Nc2cccs2)c(C)c1 | -100% | 
27 | CCCCn1c(=N)n(CCOc2ccccc2OC)c2ccccc21 |  | 7.36 µM (active)
28 | COc1ccc(N2CCN(C(=O)C3CCCN(S(=O)(=O)c4ccc5c(c4)CCCN5C(C)=O)C3)CC2)cc1 (stereo not drawn) | -100% | 
29 | Cc1ccc(-c2nnn(CC(=O)N(CC(=O)NCCC(C)C)c3ccc(F)cc3)n2)cc1 | -100% | 
30 | Cc1ccc(CN(Cc2cccn2-c2nnc(N3CCCC3=O)s2)C(=O)Nc2ccccc2C(F)(F)F)cc1 | -100% | 
31 | Cc1ccc2nc(/C(C#N)=C/c3ccc(-c4ccc(F)cc4F)o3)[nH]c2c1 | -100% | 
32 | Cc1ccc(C)c(NC(=O)c2nc(S(=O)(=O)Cc3ccc(F)cc3)ncc2Cl)c1 |  | 3.29 µM (active)
33 | COc1ccccc1CCNC(=O)C1CCN(c2nnc(-n3cccc3CNc3ccc(C)cc3)s2)CC1 | -100% | 
34 | CCOC(=O)c1c(NC(=O)c2ccc(S(=O)(=O)N3CCC(C)CC3)cc2)sc2c1CCN(C)C2 | 1.72% | 
35 | Cc1cccc(CS(=O)(=O)c2ncc(Cl)c(C(=O)Nc3nnc(C(C)C)s3)n2)c1 |  | 13.1 µM (active)
36 | CCOc1ccc(-n2c(C)nc3c(cnn3-c3ccc(C)cc3)c2=O)cc1 | -100% | 
37 | Cc1ccc(S(=O)(=O)c2nnn3c2nc(NCc2cccs2)c2sccc23)cc1 | -100% | 
38 | Cc1ccc2occ(CC(=O)Nc3ccc(Cl)c(C(F)(F)F)c3)c2c1 | -100% | 
